# Measurements taken from PubChem BioAssay AID1159580 (chemical genetic matrix, 2015).
# Screen size: about 5,500 compounds; about 2,000 (36%) were called active. Not shown: some 18% with an inconclusive outcome. Some of the results follow. Values without a mark were called inactive. Rule as the data show it: active = normalized growth mostly below about 0.91 (no sharp cut-off); inconclusive = no clear call, values can overlap the other calls; inactive = mostly above about 0.92.
# Experiment: chemical genetic growth profiling, strain panel (AID 1159580);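 also: tested at 20 µM; growth read once vehicle control cultures reached saturation at 30 °C; 1 = growth at the plate median or of vehicle wells; lower values mean less growth of the strain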
# Conditions: growth OD
compound,measurement,setting,value
S=c1[nH]c2ccccc2s1,normalized growth,"S. cerevisiae deletion strains, locus YKL009W, strain mrt4, hits give low values",0.996
same,normalized growth,"S. cerevisiae deletion strains, locus YKL068W, hits give low values",1.02
same,normalized growth,"S. cerevisiae deletion strains, locus YKL085W, strain MDH1 (second series), hits give low values",1.01
same,normalized growth,"S. cerevisiae deletion strains, locus YKL085W, strain MDH1, hits give low values",1.01
same,normalized growth,"S. cerevisiae deletion strains, locus YKL160W, strain elf1, hits give low values",1.01
same,normalized growth,"S. cerevisiae deletion strains, locus YKL190W, strain CNB1, hits give low values",0.99
same,normalized growth,"S. cerevisiae deletion strains, locus YKR001C, strain vps1, hits give low values",0.954
same,normalized growth,"S. cerevisiae deletion strains, locus YKR026C, strain gcn3, hits give low values",0.992
same,normalized growth,"S. cerevisiae deletion strains, locus YKR091W, strain srl3, hits give low values",0.999
same,normalized growth,"S. cerevisiae deletion strains, locus YLL001W, strain dnm1, hits give low values",0.992
same,normalized growth,"S. cerevisiae deletion strains, locus YLL026W, hits give low values",0.989
same,normalized growth,"S. cerevisiae deletion strains, locus YLL041C, strain sdh2, hits give low values",0.98
same,normalized growth,"S. cerevisiae deletion strains, locus YLR027C, strain aat2, hits give low values",0.972
same,normalized growth,"S. cerevisiae deletion strains, locus YLR039C, strain RIC1, hits give low values",0.858
same,normalized growth,"S. cerevisiae deletion strains, locus YLR058C, strain SHM2, hits give low values",0.962
same,normalized growth,"S. cerevisiae deletion strains, locus YLR102C, strain apc9, hits give low values",1.01
same,normalized growth,"S. cerevisiae deletion strains, locus YLR113W, strain HOG1, hits give low values",0.919
same,normalized growth,"S. cerevisiae deletion strains, locus YLR221C, strain rsa3, hits give low values",0.936
same,normalized growth,"S. cerevisiae deletion strains, locus YLR258W, strain gsy2, hits give low values",0.988
same,normalized growth,"S. cerevisiae deletion strains, locus YLR262C, strain YPT6 (second series), hits give low values",0.82 (active)
same,normalized growth,"S. cerevisiae deletion strains, locus YLR262C, strain YPT6, hits give low values",0.921
same,normalized growth,"S. cerevisiae deletion strains, locus YLR268W, strain sec22, hits give low values",0.932
same,normalized growth,"S. cerevisiae deletion strains, locus YLR320W, strain mms22, hits give low values",0.967
same,normalized growth,"S. cerevisiae deletion strains, locus YLR330W, strain CHS5, hits give low values",0.997
same,normalized growth,"S. cerevisiae deletion strains, locus YLR342W, strain FKS1 (second series), hits give low values",0.808
same,normalized growth,"S. cerevisiae deletion strains, locus YLR342W, strain FKS1, hits give low values",0.972
same,normalized growth,"S. cerevisiae deletion strains, locus YLR357W, strain rsc2, hits give low values",0.879
same,normalized growth,"S. cerevisiae deletion strains, locus YLR370C, strain arc18, hits give low values",0.971
same,normalized growth,"S. cerevisiae deletion strains, locus YLR371W, strain rom2, hits give low values",1.01
same,normalized growth,"S. cerevisiae deletion strains, locus YLR384C, strain iki3, hits give low values",0.982
same,normalized growth,"S. cerevisiae deletion strains, locus YLR418C, strain cdc73, hits give low values",0.907
same,normalized growth,"S. cerevisiae deletion strains, locus YML016C, strain PPZ1, hits give low values",0.973
same,normalized growth,"S. cerevisiae deletion strains, locus YML032C, strain rad52, hits give low values",1
same,normalized growth,"S. cerevisiae deletion strains, locus YML120C, strain ndi1, hits give low values",1.07
same,normalized growth,"S. cerevisiae deletion strains, locus YML124C, strain tub3, hits give low values",1.01
same,normalized growth,"S. cerevisiae deletion strains, locus YMR058W, strain fet3, hits give low values",0.947
same,normalized growth,"S. cerevisiae deletion strains, locus YMR078C, strain ctf18, hits give low values",1
same,normalized growth,"S. cerevisiae deletion strains, locus YMR125W, strain sto1, hits give low values",1.11
same,normalized growth,"S. cerevisiae deletion strains, locus YMR129W, hits give low values",0.993
same,normalized growth,"S. cerevisiae deletion strains, locus YMR205C, strain PFK2, hits give low values",1.03
same,normalized growth,"S. cerevisiae deletion strains, locus YMR223W, strain ubp8, hits give low values",0.95
same,normalized growth,"S. cerevisiae deletion strains, locus YMR231W, strain pep5, hits give low values",0.973
same,normalized growth,"S. cerevisiae deletion strains, locus YMR263W, strain SAP30, hits give low values",0.994
same,normalized growth,"S. cerevisiae deletion strains, locus YMR307W, strain GAS1, hits give low values",0.862
same,normalized growth,"S. cerevisiae deletion strains, locus YNL067W, strain RPL9B, hits give low values",0.992
same,normalized growth,"S. cerevisiae deletion strains, locus YNL071W, strain lat1, hits give low values",0.929
same,normalized growth,"S. cerevisiae deletion strains, locus YNL128W, strain TEP1, hits give low values",1.02
same,normalized growth,"S. cerevisiae deletion strains, locus YNL153C, strain GIM3, hits give low values",0.973
same,normalized growth,"S. cerevisiae deletion strains, locus YNL183C, strain NPR1, hits give low values",0.751 (active)
same,normalized growth,"S. cerevisiae deletion strains, locus YNL209W, strain ssb2, hits give low values",0.984
same,normalized growth,"S. cerevisiae deletion strains, locus YNL233W, strain BNI4, hits give low values",0.985
same,normalized growth,"S. cerevisiae deletion strains, locus YNL248C, strain rpa49, hits give low values",0.974
same,normalized growth,"S. cerevisiae deletion strains, locus YNL250W, strain rad50, hits give low values",1.01
same,normalized growth,"S. cerevisiae deletion strains, locus YNL271C, strain bni1, hits give low values",0.99
same,normalized growth,"S. cerevisiae deletion strains, locus YNL298W, strain CLA4, hits give low values",1.01
same,normalized growth,"S. cerevisiae deletion strains, locus YNL307C, strain MCK1, hits give low values",0.97
same,normalized growth,"S. cerevisiae deletion strains, locus YNL322C, strain KRE1 (second series), hits give low values",1.02
same,normalized growth,"S. cerevisiae deletion strains, locus YNL322C, strain KRE1, hits give low values",1
same,normalized growth,"S. cerevisiae deletion strains, locus YNR049C, strain mso1, hits give low values",0.983
same,normalized growth,"S. cerevisiae deletion strains, locus YNR052C, strain pop2, hits give low values",0.984
same,normalized growth,"S. cerevisiae deletion strains, locus YOL006C, strain TOP1, hits give low values",0.417 (active)
same,normalized growth,"S. cerevisiae deletion strains, locus YOL012C, strain htz1",0.93
same,normalized growth,"S. cerevisiae deletion strains, locus YOL147C, strain pex11, hits give low values",0.99
same,normalized growth,"S. cerevisiae deletion strains, locus YOR001W, strain rrp6, hits give low values",0.943
same,normalized growth,"S. cerevisiae deletion strains, locus YOR061W, strain CKA2, hits give low values",0.985
same,normalized growth,"S. cerevisiae deletion strains, locus YOR069W, strain VPS5, hits give low values",0.99
same,normalized growth,"S. cerevisiae deletion strains, locus YOR070C, strain gyp1, hits give low values",0.97
same,normalized growth,"S. cerevisiae deletion strains, locus YOR080W, strain dia2, hits give low values",0.992
same,normalized growth,"S. cerevisiae deletion strains, locus YOR083W, strain WHI5, hits give low values",0.997
same,normalized growth,"S. cerevisiae deletion strains, locus YOR106W, strain vam3, hits give low values",0.865 (active)
same,normalized growth,"S. cerevisiae deletion strains, locus YOR136W, strain idh2, hits give low values",0.999
same,normalized growth,"S. cerevisiae deletion strains, locus YOR144C, strain elg1, hits give low values",1.01
same,normalized growth,"S. cerevisiae deletion strains, locus YOR184W, strain ser1, hits give low values",0.88
same,normalized growth,"S. cerevisiae deletion strains, locus YOR231W, strain MKK1, hits give low values",0.798 (active)
same,normalized growth,"S. cerevisiae deletion strains, locus YOR265W, strain rbl2, hits give low values",0.976
same,normalized growth,"S. cerevisiae deletion strains, locus YOR270C, strain vph1, hits give low values",0.834
same,normalized growth,"S. cerevisiae deletion strains, locus YOR290C, strain snf2, hits give low values",0.991
same,normalized growth,"S. cerevisiae deletion strains, locus YOR316C, strain cot1, hits give low values",1.02
same,normalized growth,"S. cerevisiae deletion strains, locus YPL051W, strain arl3, hits give low values",0.904 (active)
same,normalized growth,"S. cerevisiae deletion strains, locus YPL055C, strain LGE1, hits give low values",0.987
same,normalized growth,"S. cerevisiae deletion strains, locus YPL078C, strain atp4, hits give low values",1
same,normalized growth,"S. cerevisiae deletion strains, locus YPL106C, strain sse1, hits give low values",0.986
same,normalized growth,"S. cerevisiae deletion strains, locus YPL240C, strain hsp82, hits give low values",0.986
same,normalized growth,"S. cerevisiae deletion strains, locus YPL241C, strain CIN2, hits give low values",0.998
same,normalized growth,"S. cerevisiae deletion strains, locus YPL256C, strain CLN2, hits give low values",0.904
same,normalized growth,"S. cerevisiae deletion strains, locus YPR119W, strain clb2, hits give low values",1.02
same,normalized growth,"S. cerevisiae deletion strains, locus YPR141C, strain kar3, hits give low values",1.01
same,normalized growth,"S. cerevisiae deletion strains, locus YPR163C, strain tif3, hits give low values",1
same,normalized growth,"S. cerevisiae deletion strains, locus YPR167C, strain met16, hits give low values",1.02
same,normalized growth,"S. cerevisiae deletion strains, strain wtn01, hits give low values",0.977
same,normalized growth,"S. cerevisiae strains, strain wild type, hits give low values",0.996
